The supplement of paper PMC3334620
Over roughly 33,000 sequences, “E-score (-0.5 to 0.5)” has its median near -0.01; the highest 2% begin near 0.26. Only a selection was taken, and the highest values are over-represented in it overall.

Each sequence was assayed against Ste12 (UniProt P13574) (assay: PBM E-score (8-mer binding enrichment) (E-score (-0.5 to 0.5)); higher = stronger / more preferred TF binding). Conditions: protein concentration: 200 nM; construct: GST-DNA-binding domain.
Summary of the method: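 The E-score, a modified Wilcoxon-Mann-Whitney statistic, was computed by the Universal PBM Analysis Suite for every ungapped eight-base word pooled with its reverse complement. Scans behind it were normalised with masliner after bound GST-tagged yeast transcription factors were detected with fluorescent anti-GST. The proteins, at about 100-200 nM, had been applied to universal all-10-mer Agilent arrays made double-stranded by primer extension.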

Sequence of UniProt P13574 (P13574 whole entry, the tested form may be a part): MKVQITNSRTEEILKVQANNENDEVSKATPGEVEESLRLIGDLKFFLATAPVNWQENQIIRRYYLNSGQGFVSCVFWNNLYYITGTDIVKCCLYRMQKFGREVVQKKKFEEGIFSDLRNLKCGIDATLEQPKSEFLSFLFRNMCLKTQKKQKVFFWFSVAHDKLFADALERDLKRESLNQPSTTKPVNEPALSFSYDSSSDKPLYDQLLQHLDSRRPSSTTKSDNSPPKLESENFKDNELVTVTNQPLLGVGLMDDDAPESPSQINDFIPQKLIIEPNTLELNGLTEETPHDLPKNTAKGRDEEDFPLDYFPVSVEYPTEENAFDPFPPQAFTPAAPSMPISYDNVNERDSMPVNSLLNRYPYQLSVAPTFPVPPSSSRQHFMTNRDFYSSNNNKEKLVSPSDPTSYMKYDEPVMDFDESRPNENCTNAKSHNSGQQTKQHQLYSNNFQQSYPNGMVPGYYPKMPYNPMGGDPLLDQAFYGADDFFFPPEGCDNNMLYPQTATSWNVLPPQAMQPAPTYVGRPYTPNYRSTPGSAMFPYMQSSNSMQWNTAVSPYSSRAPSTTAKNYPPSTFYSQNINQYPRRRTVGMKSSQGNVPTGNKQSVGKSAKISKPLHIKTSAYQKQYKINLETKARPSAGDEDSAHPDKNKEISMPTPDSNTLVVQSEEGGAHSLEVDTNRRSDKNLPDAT

| Sequence | PBM E-score |
| --- | --- |
| AGTAAAAC | 0.168 |
| GCCTCAGC | -0.226 |
| TCCGATCA | 0.0466 |
| AAGTAACA | 0.291 |
| AGTCTAGC | -0.223 |
| GCCTTCCC | -0.0772 |
| ATTAATCA | 0.145 |
| GAATGAAA | 0.322 |
| ATCTGAAT | 0.0272 |
| AAAACATT | 0.28 |
| ACTGAAAA | 0.101 |
| ATAGGAAA | 0.0645 |
| AGCCTTAT | 0.0824 |
| TAGATCGA | 0.0552 |
| GCTTTTAA | -0.0048 |
| ACGCCCAC | 0.117 |
| TAGCGAAA | 0.118 |
| CTCGTTTA | 0.0722 |
| ATTCAAAC | 0.279 |

| Sequence | PBM E-score |
| --- | --- |
| CGCCCCTC | 0.351 |
| CGTTTCAG | 0.482 |
| CGCGCGTC | 0.0795 |
| TCAAGGCA | -0.169 |
| ATGGTTTC | 0.28 |
| CTGAACGA | -0.167 |
| CCCGCGGG | 0.0996 |
| GATTTTAA | 0.201 |
| CGCCAATA | 0.036 |
| CTTTCAGA | 0.211 |
| GGTTTTTA | 0.166 |
| CATAAGGC | -0.0753 |
| TCAAACCA | 0.278 |
| ATGATACA | 0.294 |
| AGTGCAAA | 0.101 |
| CAAAACGG | 0.302 |
| ATTCGTAA | 0.166 |
| ACAGTGCC | -0.0356 |
| CGGGCGGA | -0.012 |

| Sequence | PBM E-score |
| --- | --- |
| AGGCGAGA | -0.195 |
| CTAACGCA | -0.0702 |
| CATTTTCC | 0.123 |
| CGGCCCGA | 0.078 |
| CTGTTACC | -0.03 |
| AAACATGC | 0.231 |
| TAAATTTA | 0.334 |
| GAGGATTA | 0.0342 |
| CCCCCACC | -0.207 |
| AAAAATCC | 0.178 |
| CAATTTAA | 0.2 |
| GTTTACGA | 0.0472 |
| AAAACCGA | 0.115 |
| AGCTGGGG | -0.136 |
| GCCCCTCC | 0.445 |
| CACGTTTC | 0.285 |
| GGCTCACC | -0.244 |
| CTTTTCAA | 0.221 |
